PubChem BioAssay (EPA / NIEHS)
Activity calls are given as the source filed them. The calls were made as follows: active = hit-call score of the fitted dose curve at least 0.9, where 1 is the maximum; inactive = score below 0.9.

Key:
[1] = read-out: Matrix Metallopeptidase 9 (MMP9), MMP9 (gene 4318); test: BSK_KF3CT_MMP9: BioMAP Diversity Plus: KF3CT Assay for Matrix Metallopeptidase 9 (MMP9) Biomarker Activity (AID 2283074); conditions: primary human keratinocytes with fibroblasts; actives raise or lower the signal;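 as to AC50: MMP9 protein level quantified by ELISA in the co-culture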
In short: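 ELISA read-out of MMP-9 at 24 h post-dosing in a co-culture of human skin keratinocytes and foreskin fibroblasts. Gain or loss of signal was fitted in both directions against DMSO.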

[2] = read-out: urokinase plasminogen activator (uPA), PLAU (gene 5328); test: BSK_KF3CT_uPA: BioMAP Diversity Plus: KF3CT Assay for urokinase plasminogen activator (uPA) Biomarker Activity (AID 2283075); conditions: primary human keratinocytes with fibroblasts; actives raise or lower the signal
In short: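 Skin co-culture (keratinocytes + foreskin fibroblasts), human primary; 24 h post-dose; uPA by ELISA; gain/loss fit vs DMSO baseline.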

CD40, CD40 (gene 958) = test: BSK_LPS_CD40: BioMAP Diversity Plus: LPS Assay for CD40 Biomarker Activity (AID 2283076); conditions: primary human HUVEC with PBMC; actives raise or lower the signal
In short: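 Primary human umbilical vein endothelial cells co-cultured with peripheral blood mononuclear cells, LPS-stimulated, were dosed with chemical and read 24 h later. CD40 levels were measured by ELISA and fitted bidirectionally against DMSO as negative control and baseline.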

[3] = read-out: E-selectin (Homo sapiens) (UniProt P16581); test: BSK_LPS_Eselectin: BioMAP Diversity Plus: LPS Assay for Eselectin Biomarker Activity (AID 2283077); conditions: primary human HUVEC with PBMC; actives raise or lower the signal
In short: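 Human umbilical vein endothelial cells co-cultured with peripheral blood mononuclear cells under LPS stimulation; E-selectin measured by ELISA 24 h after chemical dosing. Activity fitted bidirectionally against DMSO as negative control and baseline.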

[4] = read-out: Interleukin-8 (IL8), CXCL8 (gene 3576); test: BSK_LPS_IL8: BioMAP Diversity Plus: LPS Assay for Interleukin-8 (IL8) Biomarker Activity (AID 2283078); conditions: primary human HUVEC with PBMC; actives raise or lower the signal
In short: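 Human umbilical vein endothelial cells co-cultured with PBMC were stimulated with LPS; IL-8 levels were measured by ELISA 24 h after chemical dosing. Activity was fitted bidirectionally against DMSO as negative control and baseline.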

[5] = BSK_LPS_SRB: Viability Assessment in the BioMAP Diversity Plus: LPS Assay (AID 2283079); conditions: primary human HUVEC with PBMC;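 also: total protein by sulforhodamine B absorbance as a cytotoxicity measure; measured one day after compound addition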
In short: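 Human umbilical vein endothelial cells co-cultured with PBMC (LPS system) were dosed for 24 h. Total protein was stained with 0.1% sulforhodamine B after 10% TCA fixation, read at 560 nm, and fitted bidirectionally against DMSO baseline.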

[6] = read-out: Interleukin-1 alpha (IL1a), IL1A (gene 3552); test: BSK_LPS_IL1a: BioMAP Diversity Plus: LPS Assay for Interleukin-1 alpha (IL1a) Biomarker Activity (AID 2283080); conditions: primary human HUVEC with PBMC; actives raise or lower the signal
In short: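 Human umbilical vein endothelial cells co-cultured with peripheral blood mononuclear cells were LPS-stimulated and exposed to test chemicals for 24 h. IL-1 alpha was quantified by ELISA, with bidirectional curve fitting against DMSO as the negative control and baseline.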

[7] = read-out: Monocyte Chemoattractant Protein-1 (MCP1), CCL2 (gene 6347); test: BSK_LPS_MCP1: BioMAP Diversity Plus: LPS Assay for Monocyte Chemoattractant Protein-1 (MCP1) Biomarker Activity (AID 2283081); conditions: primary human HUVEC with PBMC; actives raise or lower the signal;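 as to AC50: co-culture stimulated with LPS; secreted MCP-1 protein quantified by ELISA in culture supernatant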
In short: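 HUVEC plus PBMC co-culture (human primary cells, LPS system) exposed to test chemical for 24 h; MCP-1 measured by ELISA. Bidirectional curve fitting against DMSO baseline; parallel SRB total-protein staining flags overt cytotoxicity.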

[8] = BSK_LPS_PGE2: BioMAP Diversity Plus: LPS Assay for Prostaglandin E2 (PGE2) Biomarker Activity (AID 2283082); conditions: primary human HUVEC with PBMC; actives raise or lower the signal;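 as to AC50: secreted prostaglandin E2 measured by ELISA in LPS-stimulated co-culture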
In short: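 PGE2 release measured by ELISA in an LPS-activated co-culture of human umbilical vein endothelial cells and peripheral blood mononuclear cells, read at 24 h post-dosing. DMSO served as baseline for bidirectional curve fitting.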

[9] = read-out: C-C motif chemokine 2 (Homo sapiens) (UniProt P13500); test: BSK_KF3CT_MCP1: BioMAP Diversity Plus: KF3CT Assay for Monocyte Chemoattractant Protein 1 (MCP1/CCL2) Biomarker Activity (AID 2283073); conditions: primary human keratinocytes with fibroblasts; actives raise or lower the signal
In short: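 Human keratinocyte plus foreskin fibroblast primary co-culture exposed to chemical for 24 h. MCP-1 levels measured by ELISA. Bidirectional curve fitting relative to DMSO negative control as baseline.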

Measured: AC50

Sequence of E-selectin (Homo sapiens) (P16581 whole entry, looked up): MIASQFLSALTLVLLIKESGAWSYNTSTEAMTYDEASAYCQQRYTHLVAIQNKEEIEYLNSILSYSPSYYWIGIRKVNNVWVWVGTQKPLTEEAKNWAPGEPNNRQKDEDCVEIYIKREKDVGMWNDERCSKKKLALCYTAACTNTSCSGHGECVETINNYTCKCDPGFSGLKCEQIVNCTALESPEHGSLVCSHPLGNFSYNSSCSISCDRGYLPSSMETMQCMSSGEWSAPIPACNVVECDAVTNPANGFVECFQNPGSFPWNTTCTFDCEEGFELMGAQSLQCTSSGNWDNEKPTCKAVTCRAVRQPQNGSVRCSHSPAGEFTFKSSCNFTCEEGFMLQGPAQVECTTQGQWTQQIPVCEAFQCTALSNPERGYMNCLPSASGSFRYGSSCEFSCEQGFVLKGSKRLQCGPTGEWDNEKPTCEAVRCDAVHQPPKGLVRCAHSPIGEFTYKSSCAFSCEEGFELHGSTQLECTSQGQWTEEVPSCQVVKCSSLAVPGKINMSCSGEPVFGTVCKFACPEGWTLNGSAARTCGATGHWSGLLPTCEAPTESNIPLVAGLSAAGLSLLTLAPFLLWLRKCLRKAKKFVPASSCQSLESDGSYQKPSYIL

CCN(C(=O)c1cc(C)cc(OC[C@H](C)Nc2ccncc2)c1)C(C)C
active: [2] 13.5 µM
not listed: [9]
inactive: all other assays above

CC(C)c1cccc(C(C)C)c1N1C(=O)c2ccc(O)cc2C1=O
inactive: [9] | [4] | [6] | [8]
active: [1] 23.2 µM | CD40, CD40 (gene 958) 8.13 µM | [3] 18.9 µM | [5] 17.4 µM | [7] 34.8 µM

CN(C)c1ccc(N=NS(=O)(=O)O)cc1
not listed: [2]
inactive: all other assays above

COc1ccc(-n2nc(C(F)F)cc2-c2ccc(S(C)=O)cc2)cc1 (centres undefined)
active: CD40, CD40 (gene 958) 1.7 µM | [6] 4.92 µM | [8] 0.342 µM
not listed: [2]
inactive: all other assays above

O=C(OC[C@H]1O[C@@H](OC(=O)c2cc(O)c(O)c(OC(=O)c3cc(O)c(O)c(O)c3)c2)[C@H](OC(=O)c2cc(O)c(O)c(OC(=O)c3cc(O)c(O)c(O)c3)c2)[C@@H](OC(=O)c2cc(O)c(O)c(OC(=O)c3cc(O)c(O)c(O)c3)c2)[C@@H]1OC(=O)c1cc(O)c(O)c(OC(=O)c2cc(O)c(O)c(O)c2)c1)c1cc(O)c(O)c(OC(=O)c2cc(O)c(O)c(O)c2)c1
active: [1] 6.1 µM | [2] 1.08 µM | [5] 10 µM | [7] 11 µM
not listed: [9]
inactive: all other assays above

O=c1[nH]c2ccc(S(=O)CCN3CCC(Cc4ccc(F)cc4)CC3)cc2o1 (centres undefined)
not listed: [9]
inactive: all other assays above

O=C(NS(=O)(=O)/C=C/c1ccccc1)c1ccc(F)cc1Cl
not listed: [2]
inactive: all other assays above

O=C(CCCCCCCCc1cccnc1)N1CCC(C=C(c2ccccc2)c2ccccc2)CC1
inactive: [8]
active: [1] 7.47 µM | [2] 15.7 µM | CD40, CD40 (gene 958) 8.31 µM | [3] 14.4 µM | [4] 12 µM | [5] 11.7 µM | [6] 9.81 µM | [7] 10.1 µM

O=C(O)c1cccc(Oc2ccccc2)c1
not listed: [9]
inactive: all other assays above

CCOc1cccc(-n2cc(C(=O)N3CCN(c4cc(C(=O)O)c5ccccc5c4)CC3)nc2-c2ccc(C)cc2)c1
active: [9] 19.2 µM | [1] 19.7 µM | CD40, CD40 (gene 958) 14.2 µM | [3] 31.3 µM | [4] 27.2 µM | [5] 13.7 µM | [6] 19.2 µM | [7] 30.7 µM | [8] 29.4 µM

CC(C)CCCCCCCOC(=O)CCCCC(=O)OCCCCCCCC(C)C
not listed: [9]
inactive: all other assays above

CCCCCCc1ccc(O)cc1O
active: [9] 26.2 µM | [1] 34.1 µM | CD40, CD40 (gene 958) 27.6 µM | [3] 31.8 µM | [4] 29.6 µM | [5] 28.5 µM | [6] 26.6 µM | [7] 30.2 µM | [8] 1.38 µM

O=C1CCCCCN1
not listed: [2]
inactive: all other assays above

CCc1cc(SCc2sc(-c3ccc(C(F)(F)F)cc3)nc2CN2CCN(c3ccc(OC)cc3)CC2)ccc1OCC(=O)O
active: [9] 4.26 µM | [1] 4.08 µM | CD40, CD40 (gene 958) 6.6 µM | [3] 14.8 µM | [4] 33.6 µM | [5] 13.4 µM | [6] 30.6 µM | [7] 12.3 µM | [8] 20 µM

COCCOCCOCCOC
not listed: [9]
inactive: all other assays above

CC(C)=CCCC(C)=CC=O
not listed: [9]
inactive: all other assays above

O=C1OC(=O)C2C3C=CC(C3)C12 (centres undefined)
not listed: [2] | [9]
inactive: all other assays above

COC(=O)c1ccccc1O
not listed: [2] | [9]
inactive: all other assays above

Cc1[nH]cnc1C[C@H]1CCc2c(C)c3ccccc3n2C1=O
active: CD40, CD40 (gene 958) 27.8 µM | [4] 24.3 µM | [5] 26.2 µM | [7] 27 µM
inactive: [1] | [3] | [6] | [8]

CC(C)CC(C)(O)C#CC(C)(O)CC(C)C (centres undefined)
not listed: [9]
inactive: all other assays above

On1ccccc1=S
active: [1] 8.53 µM | [2] 11 µM | CD40, CD40 (gene 958) 19.8 µM | [3] 31.2 µM | [5] 26.2 µM | [6] 19.8 µM | [8] 31.1 µM
inactive: [4] | [7]

CCCC(=O)OCC
not listed: [2] | [9]
inactive: all other assays above
